Among the data in PubChem BioAssay (NCI) are growth inhibition values, retold here.

SMILES strings stand for the structures. The panel holds about 79,000 compounds, 15% with a hit somewhere; the sample as a whole holds those more often. Values without a mark were called inactive. Active and inactive are the calls of the source. Cut-off read from the data, not from the text of the source: active = growth inhibition above about 70%; inactive = the rest.

This experiment is described as follows: NCI Yeast Anticancer Drug Screen. Data for the CLN2oe strain (AID 163).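 Note: 0% = growth of vehicle-only control cultures.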 Conditions: S. cerevisiae CLN2oe strain, at 100.0 µM, stronger effect = higher value. A digest of the protocol: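 Read-out: yeast growth inhibition, expressed relative to vehicle-only controls. The strain bears an engineered cell-cycle alteration.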
For `O=[N+]([O-])c1cc[n+]([O-])cc1`, the growth inhibition was 98% (active). Take `CC1(C)CC(=O)C(/C=N/c2nc(-c3ccccc3)cs2)=C(O)C1`: the growth inhibition was 61%. For `Nc1nc(N)c2nc(CNc3ccc(C(=O)NC(CCC(=O)O)C(=O)O)cc3F)cnc2n1` (stereo unspecified) the value was 46%; for `COC(=O)CC1(O)C(/C=C/c2ccccc2)C(C(=O)OC)C(=O)C(C(=O)OC)C1C(=O)OC` (stereo unspecified), 39%.

`CC(C)(C)c1ccc(NS(=O)(=O)c2ccc(N)cc2)cc1`: the growth inhibition is 19%.

Regarding `CCN(CC)CCNc1ccc([N+](=O)[O-])c2nc3ccccc3c(N)c12`, the growth inhibition was 4%.

For the compound `CCCCN(CCCC)C(=O)/C=C/c1ccccc1`, the growth inhibition is 43%. The same measure for `O=c1[nH]c(-c2ccccc2)nc2c1sc1nc3ccccc3n12`: -20%. The same measure for `O=[N+]([O-])c1ccc2c(c1)/C(=N/N=C1c3ccccc3Cc3ccccc31)c1cc([N+](=O)[O-])cc([N+](=O)[O-])c1-2`: 95% (active); for `CC(C)C(C)/C=C\C(C)C1CCC2C3=CC=C4CC(O)CCC4(C)C3CCC21C` (stereo unspecified): 11%; for `O=C1Nc2ccc(Br)cc2C1=Nc1ccc2c(c1)OCO2`: 21%. For `CCCCOCn1c(=O)[nH]c(=O)c2cc(Br)ccc21` the value was -29%.

`Cc1ccc(S/C(=C\C(=O)O)c2ccccc2)cc1`: the growth inhibition is 35%. For `O=[N+]([O-])/C=C/c1cc(Cl)c(/C=C/[N+](=O)[O-])cc1Cl` the value was 73% (active); for `Cc1cc(S(=O)(=O)Nc2nnc3cnc4ccccc4n23)c(S)cc1Cl`, 44%; for `O=C(/C=C/c1cc(Cl)cc(Cl)c1O)c1cccc(O)c1`, 98% (active).
